In the supplement of paper PMC7724964:

T1: GGA1 1-157 VHS (domain begin residue: 1, domain end residue: 157), Q9UJY5
T1 chain: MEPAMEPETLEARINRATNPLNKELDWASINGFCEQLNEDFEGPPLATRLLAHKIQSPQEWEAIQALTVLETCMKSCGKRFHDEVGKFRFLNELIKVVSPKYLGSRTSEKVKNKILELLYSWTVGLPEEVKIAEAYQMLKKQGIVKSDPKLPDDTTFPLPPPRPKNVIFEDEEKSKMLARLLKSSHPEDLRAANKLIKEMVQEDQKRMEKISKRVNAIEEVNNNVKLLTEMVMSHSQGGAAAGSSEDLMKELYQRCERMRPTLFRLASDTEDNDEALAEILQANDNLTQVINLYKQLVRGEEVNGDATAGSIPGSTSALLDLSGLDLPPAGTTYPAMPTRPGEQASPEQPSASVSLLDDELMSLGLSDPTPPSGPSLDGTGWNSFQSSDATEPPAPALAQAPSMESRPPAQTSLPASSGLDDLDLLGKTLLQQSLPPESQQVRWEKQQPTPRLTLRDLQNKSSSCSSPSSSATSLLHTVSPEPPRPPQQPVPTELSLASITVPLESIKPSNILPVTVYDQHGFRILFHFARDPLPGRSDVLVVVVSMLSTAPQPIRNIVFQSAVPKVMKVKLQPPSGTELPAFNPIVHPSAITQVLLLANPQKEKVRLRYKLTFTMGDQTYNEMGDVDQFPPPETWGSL

T2: FRS3 12-117 IRS (domain begin residue: 12, domain end residue: 117), O43559
T2 chain: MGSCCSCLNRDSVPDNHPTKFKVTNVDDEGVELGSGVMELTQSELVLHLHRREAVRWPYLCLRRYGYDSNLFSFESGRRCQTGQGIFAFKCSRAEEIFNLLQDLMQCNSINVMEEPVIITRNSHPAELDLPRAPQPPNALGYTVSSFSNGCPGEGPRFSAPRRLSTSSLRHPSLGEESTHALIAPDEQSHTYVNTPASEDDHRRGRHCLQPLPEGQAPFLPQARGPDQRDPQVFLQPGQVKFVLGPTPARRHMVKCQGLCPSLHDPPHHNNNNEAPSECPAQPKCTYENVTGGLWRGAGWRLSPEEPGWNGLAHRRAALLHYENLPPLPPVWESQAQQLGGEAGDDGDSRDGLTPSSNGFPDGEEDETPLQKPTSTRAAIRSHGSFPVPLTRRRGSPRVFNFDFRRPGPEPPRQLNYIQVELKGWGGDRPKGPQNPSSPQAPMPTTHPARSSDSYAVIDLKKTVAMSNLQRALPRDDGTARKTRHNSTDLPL

T3: GIGYF2 507-602 GYF (domain begin residue: 507, domain end residue: 602), Q6Y7W6
T3 chain: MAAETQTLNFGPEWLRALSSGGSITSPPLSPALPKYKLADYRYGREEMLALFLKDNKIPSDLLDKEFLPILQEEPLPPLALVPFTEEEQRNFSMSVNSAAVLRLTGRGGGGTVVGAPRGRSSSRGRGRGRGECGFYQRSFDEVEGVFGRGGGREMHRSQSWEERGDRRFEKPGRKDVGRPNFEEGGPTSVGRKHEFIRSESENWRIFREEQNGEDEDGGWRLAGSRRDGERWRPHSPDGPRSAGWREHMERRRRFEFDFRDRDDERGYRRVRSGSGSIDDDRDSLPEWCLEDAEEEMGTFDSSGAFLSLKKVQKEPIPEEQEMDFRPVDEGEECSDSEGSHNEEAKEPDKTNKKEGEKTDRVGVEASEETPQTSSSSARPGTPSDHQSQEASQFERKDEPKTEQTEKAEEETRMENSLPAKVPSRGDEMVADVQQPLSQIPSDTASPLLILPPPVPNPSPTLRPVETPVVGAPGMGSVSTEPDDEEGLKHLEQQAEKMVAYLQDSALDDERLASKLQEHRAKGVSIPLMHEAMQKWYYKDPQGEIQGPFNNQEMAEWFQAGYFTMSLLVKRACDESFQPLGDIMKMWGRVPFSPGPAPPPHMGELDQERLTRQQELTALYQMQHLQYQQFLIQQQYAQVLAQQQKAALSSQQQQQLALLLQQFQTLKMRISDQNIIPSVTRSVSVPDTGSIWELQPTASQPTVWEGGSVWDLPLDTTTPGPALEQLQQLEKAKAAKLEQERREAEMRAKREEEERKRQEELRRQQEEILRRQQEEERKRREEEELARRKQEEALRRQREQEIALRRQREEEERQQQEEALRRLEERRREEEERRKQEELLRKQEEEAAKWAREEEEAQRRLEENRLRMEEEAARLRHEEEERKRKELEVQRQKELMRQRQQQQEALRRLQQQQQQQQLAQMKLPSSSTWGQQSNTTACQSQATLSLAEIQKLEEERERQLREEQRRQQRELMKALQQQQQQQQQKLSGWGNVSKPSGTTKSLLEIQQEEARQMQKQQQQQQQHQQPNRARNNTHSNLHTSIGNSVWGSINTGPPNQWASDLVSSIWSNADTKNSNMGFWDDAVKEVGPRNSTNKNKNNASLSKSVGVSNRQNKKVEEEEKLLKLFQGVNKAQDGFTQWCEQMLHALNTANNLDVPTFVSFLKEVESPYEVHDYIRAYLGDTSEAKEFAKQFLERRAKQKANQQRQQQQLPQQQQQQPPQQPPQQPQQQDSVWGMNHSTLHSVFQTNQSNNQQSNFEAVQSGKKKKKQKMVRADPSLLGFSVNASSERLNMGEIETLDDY

T4: GIGYF1 448-540 GYF (domain begin residue: 448, domain end residue: 540), O75420
T4 chain: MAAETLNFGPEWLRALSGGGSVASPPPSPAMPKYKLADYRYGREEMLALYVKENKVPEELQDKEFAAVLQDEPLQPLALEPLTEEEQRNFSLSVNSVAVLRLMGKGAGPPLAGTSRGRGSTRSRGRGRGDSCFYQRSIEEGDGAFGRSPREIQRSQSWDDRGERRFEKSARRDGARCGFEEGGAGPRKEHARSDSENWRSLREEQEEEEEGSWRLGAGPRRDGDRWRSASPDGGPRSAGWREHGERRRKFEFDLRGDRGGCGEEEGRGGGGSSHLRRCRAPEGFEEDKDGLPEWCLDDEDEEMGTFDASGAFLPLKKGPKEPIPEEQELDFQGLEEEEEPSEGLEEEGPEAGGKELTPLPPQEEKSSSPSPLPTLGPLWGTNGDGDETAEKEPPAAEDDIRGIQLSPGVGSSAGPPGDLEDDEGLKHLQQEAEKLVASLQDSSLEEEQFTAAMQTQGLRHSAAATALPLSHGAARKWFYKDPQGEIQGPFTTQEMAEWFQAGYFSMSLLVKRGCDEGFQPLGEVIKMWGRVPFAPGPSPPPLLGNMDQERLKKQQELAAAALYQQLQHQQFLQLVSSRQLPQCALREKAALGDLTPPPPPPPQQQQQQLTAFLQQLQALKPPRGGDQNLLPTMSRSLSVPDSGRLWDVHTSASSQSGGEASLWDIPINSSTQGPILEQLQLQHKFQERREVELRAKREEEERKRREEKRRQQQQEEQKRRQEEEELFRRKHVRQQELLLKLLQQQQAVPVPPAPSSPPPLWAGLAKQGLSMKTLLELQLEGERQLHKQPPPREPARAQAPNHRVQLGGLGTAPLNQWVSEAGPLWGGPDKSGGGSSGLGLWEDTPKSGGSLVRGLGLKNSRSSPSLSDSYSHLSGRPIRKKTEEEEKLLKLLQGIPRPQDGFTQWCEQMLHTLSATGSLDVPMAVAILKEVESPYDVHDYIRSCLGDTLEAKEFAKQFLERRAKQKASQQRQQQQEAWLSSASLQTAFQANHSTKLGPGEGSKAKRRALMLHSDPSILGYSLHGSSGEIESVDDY

T5: SPRED2 1-124 WH1 (domain begin residue: 1, domain end residue: 124), Q7Z698
T5 chain: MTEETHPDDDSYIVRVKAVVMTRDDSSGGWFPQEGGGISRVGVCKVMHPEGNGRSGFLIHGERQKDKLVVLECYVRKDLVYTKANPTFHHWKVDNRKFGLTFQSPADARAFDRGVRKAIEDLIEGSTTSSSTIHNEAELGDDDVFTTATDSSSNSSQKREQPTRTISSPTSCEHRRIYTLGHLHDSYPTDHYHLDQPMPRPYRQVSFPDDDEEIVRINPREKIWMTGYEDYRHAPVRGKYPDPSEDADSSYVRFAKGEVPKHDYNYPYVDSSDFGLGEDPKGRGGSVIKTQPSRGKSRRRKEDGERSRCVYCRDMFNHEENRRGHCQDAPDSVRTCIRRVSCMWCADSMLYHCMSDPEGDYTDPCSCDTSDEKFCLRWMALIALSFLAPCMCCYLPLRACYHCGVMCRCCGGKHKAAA

T6: FKBP3 109-224 FKBP_C (domain begin residue: 109, domain end residue: 224), Q00688
T6 chain: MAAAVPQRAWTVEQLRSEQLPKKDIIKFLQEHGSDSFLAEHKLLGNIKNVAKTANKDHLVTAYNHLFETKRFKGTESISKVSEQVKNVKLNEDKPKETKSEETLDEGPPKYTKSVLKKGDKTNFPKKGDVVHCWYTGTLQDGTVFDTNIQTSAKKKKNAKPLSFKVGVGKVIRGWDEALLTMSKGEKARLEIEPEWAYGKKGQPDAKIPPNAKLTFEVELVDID


What follows are binders tested against GGA3 1-153 VHS (domain begin residue: 1, domain end residue: 153) (assay: phage ELISA signal ratio (GST-PRM binding over GST background); higher = stronger binding of peptide-phage to the PRM).
Summary of the method: (§1)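 An M13 phage library with randomized hexadecapeptides on the gene-8 major coat protein, each peptide lacking cysteine and flanked by glycine, was selected for five rounds against human peptide recognition domains fused to the C-terminus of glutathione S-transferase (GST) and expressed in 96-well plates. Approximately 48 clones from rounds 4 and 5 went to phage ELISA. The reported value is the ELISA signal on the GST-domain fusion over the signal on GST alone, and positive clones were sequenced.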

Binder	phage ELISA signal ratio
EYLQIPVHHVDGIWSV	10.8
EMDVEMWFPHFMNHSF	34.5
HSQWWVGPEQPWGQVQ	12.2
MDWTILDFPYQNWPRS	13.9
QAWDWGIYIDDWAQPL	10.6
PDTELIDVHQWRTSQW	22.1
EVWWQGPEEDWMQTYL	11.9
SDVPPWWYHEPITGPM	17.8
VDEWSVMKYPVEQKWV	21.6

Target: T1, GGA1 1-157 VHS (domain begin residue: …
Test: as above
Summary of the method: as §1

Binder	phage ELISA signal ratio
TMHHDDQLLDLYSVRK	18.5
PDAMPLWHGHHVVPVY	18.9
WGHYEEDQMFVFMDHE	19.8
HDFYIPYMYQDVTMIM	6.03
PQIQWYMDDILLVPTI	15.5
GEMDDPMMHFSWVAMW	12.6

Target: T2, FRS3 12-117 IRS (domain begin residue: …
Test: as above
Summary of the method: as §1

Binder	phage ELISA signal ratio
SQWMWIVHEPVKNLPK	3.36
VGQGVFLDWKPGRDVN	10.6

Target: T3, GIGYF2 507-602 GYF (domain begin …
Test: as above
Summary of the method: as §1

Binder	phage ELISA signal ratio
QPPPGWVPSTELLEFL	23.1
NMFMPPGFAPQQVQMH	13.9
AMTPPGFPHNTQMIRA	16.9
RFPPGMMQQLPQYADS	29.9

The binders below were run against GGA3 579-723 Alpha_adaptinC2 (domain begin residue: 579, domain end residue: 723) in the same assay as above.
Summary of the method: as §1

Binder	phage ELISA signal ratio
DTWMWGGYVSHTVQPY	23.1
IENSQPWITEYGAWEV	6.07
AWGKYQSWEPQEWPAT	13.4
GEQMMWVDWGQWHWYE	26

Target: T4, GIGYF1 448-540 GYF (domain begin …
Test: as above
Summary of the method: as §1

Binder	phage ELISA signal ratio
TIDTPPGFPTSQHEGM	16.8
GPPGFHQHADVMRYEM	20.9
SAPPGYQTGLLMAEYR	7.85

Target: T5, SPRED2 1-124 WH1 (domain begin residue: …
Test: as above
Summary of the method: as §1

Binder	phage ELISA signal ratio
SAPPGYQTGLLMAEYR	3.46

Target: T6, FKBP3 109-224 FKBP_C (domain begin …
Test: as above
Summary of the method: as §1

Binder	phage ELISA signal ratio
VGQGVFLDWKPGRDVN	17.5
